Test results reported in PubChem BioAssay (NCATS).
Results filed as inconclusive are left out. A call without a number means that no potency is given here. Activity calls are given as the source filed them. Calls follow the shape of the dose curve; as a rule, active = well fitted inhibition curve with a large enough effect; inconclusive = small, poorly fitted or top-dose-only effect; inactive = no such curve, though single readings can be large or run the other way.

Legend:
[1] = test system: Zika virus NS2B-NS3 protease (unlinked complex); assay: Primary screen GU Rhodamine qHTS for Zika virus inhibitors: Unlinked NS2B-NS3 protease assay (AID 1347159); also: nearly all actives have a fitted effect of over 60% in size
How it was run: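 Unlinked NS2B/NS3, 25 nM; Rhod110 peptide, 1.5 microM; compounds, up to 114 microM. Reaction run 15 min at RT in 10 mM Tris-HCl pH 8.0, 0.01% Tween 20; kinetic fluorescence change fitted with a 4-parameter Hill model.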

[2] = test system: Zika virus NS2B-NS3 protease (linked construct); assay: Primary screen NINDS Rhodamine qHTS for Zika virus inhibitors (AID 1347160); also: nearly all actives have a fitted effect of over 55% in size
How it was run: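 Single-chain NS2B-NS3 protease, 25 nM, pH 8.0; compounds preincubated 15 min. Activity: Rhodamine110 release from 1.5 microM substrate over 15 min, room temperature, data fitted to 4-parameter Hill.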
Potency is read from the fitted curve at half-maximal effect.

Structure (SMILES) | Potency [1] | Potency [2]
CC(=O)NC(Cc1c[nH]c2ccccc(=O)c12)C(=O)O (centres undefined) | 22.4 µM (active) | 15.8 µM (active)
COc1cc(/C=C/C(=O)O[C@H]2[C@H](O)[C@@H](CO)O[C@@]2(CO)O[C@H]2O[C@H](CO)[C@@H](O)[C@H](O)[C@H]2O)cc(OC)c1O | inactive | inactive
COC(=O)C1=CO[C@@H](O[C@@H]2O[C@H](CO)[C@@H](O)[C@H](O)[C@H]2O)[C@H]2[C@@H]1C=C[C@]21C=C([C@H](C)OC(=O)/C=C/c2ccc(O[C@@H]3O[C@H](CO)[C@@H](O)[C@H](O)[C@H]3O)cc2)C(=O)O1 | inactive | inactive
NC(N)=NCCC[C@H](NC(=O)c1sccc1NS(=O)(=O)c1cccc2nsnc12)C(=O)O | inactive | inactive
Cc1onc(-c2ccccc2Cl)c1C(=O)N(C)c1ccc(Cl)cc1 | inactive | inactive
NC(=O)NCCCC(NC(=O)Cc1ccccc1)C(=O)O (centres undefined) | inactive | inactive
C/C=C(\C)C(=O)OC[C@H]1O[C@@H](O[C@H]2[C@@H](O[C@H]3O[C@H](CO)[C@@H](O)[C@H](O)[C@H]3O[C@@H]3O[C@H](CO)[C@@H](O)[C@H](O)[C@H]3O)O[C@H](COC(=O)/C(C)=C/C)[C@@H](O)[C@@H]2O)[C@H](O)[C@@H](O)[C@@H]1O | inactive | inactive
CC(=O)O[C@@H]1C(=O)C(C)=C(CCC(C)CC(=O)O)[C@@]2(C)CCCC(C)(C)C12 (some centres undefined) | inactive | inactive
O=C(O)c1ccnc2cc(-c3nc4ccccc4n3CCN3CCCCC3)sc12 | inactive | inactive
Cc1ccc(Cl)cc1N(CC(=O)Nc1c(F)cccc1F)S(C)(=O)=O | inactive | inactive
C=C1CCC(OC(C)=O)C2(C)CC3OC(=O)C(C)=C3CC12 (centres undefined) | inactive | inactive
COc1c(O[C@@H]2O[C@H](CO)[C@@H](O)[C@H](O)[C@H]2O)c(CCC(=O)O)cc2ccoc12 | inactive | inactive
COc1ccc(/C=C/C(=O)O[C@@H]2[C@@H](O[C@@H]3O[C@H](CO)[C@@H](O)[C@H](O)[C@H]3O)[C@@H](O)[C@H](O[C@H]3C4C=CO[C@@H](O[C@@H]5O[C@H](CO)[C@@H](O)[C@H](O)[C@H]5O)C4[C@@]4(CO)O[C@@H]34)O[C@H]2C)cc1 (some centres undefined) | inactive | inactive
C=C(CO)C(=O)O[C@H]1C[C@@]23O[C@@H]2CC/C(=C/[C@H]2OC(=O)C(=C)[C@H]12)CO[C@H]3O | inactive | inactive
COc1cc(C)c(C(=O)O[C@@H]2[C@H](O)[C@@H](CO)O[C@H]2n2ccc(=O)[nH]c2=O)c(OC)c1 | inactive | inactive
FC(F)(F)c1nnc2c(Sc3ccccc3)nc3ccc(Cl)cc3n12 | inactive | inactive
C[C@@H]1O[C@@H](OC2C(CO)OC(OCC3OC(OC(=O)[C@]45CCC(C)(C)CC4C4=CCC6[C@@]7(C)CC[C@@H](O)[C@](C)(C(=O)O)C7CC[C@@]6(C)[C@]4(C)CC5)C(O)C(O)C3O)C(O)C2O)[C@H](O)[C@H](O)[C@H]1O (some centres undefined) | inactive | inactive
CCc1cc(CC[C@]2(C3CCCC3)CC(O)=C(Cc3nc4nc(C)cc(C)n4n3)C(=O)O2)cc(CC)n1 | inactive | inactive
C[C@H]1[C@H](C)CC[C@]2(C(=O)O)CC[C@]3(C(=O)O)C(=CCC4[C@@]5(C)CC[C@H](O[C@@H]6O[C@@H](C)[C@H](O)[C@@H](O)[C@H]6O)C(C)(C)C5CC[C@]43C)[C@H]12 (some centres undefined) | inactive | inactive

Structure (SMILES) | Potency [1] | Potency [2]
CC(C)c1c(NC(=O)Nc2ccc(Cl)cc2)c(=O)n(-c2ccccc2)n1C | inactive | inactive
C=C1CCC2[C@](C)(CCC[C@]2(C)C(=O)O)[C@H]1CC/C(C)=C/C(=O)OC (some centres undefined) | 12.6 µM (active) | inactive
COC(=O)C(CC1CCCC1)c1ccc(S(C)(=O)=O)cc1 (centres undefined) | inactive | inactive
C[C@H](O)C(O)(C(=O)OCc1ccccc1NC(=O)CCC(N)C(=O)O)[C@H](C)O (some centres undefined) | inactive | inactive
CC1(C)C(=O)N2c3ccccc3C(O)(CC(C(=O)O)n3cnc4ccccc4c3=O)C2N1O (centres undefined) | inactive | inactive
C/C(=C/CO)CC[C@H]1[C@]2(C)C[C@H](O)CC(C)(C)[C@H]2CC[C@]1(C)O | inactive | inactive
CCC(C)C(=O)OC[C@H]1O[C@H](O[C@H]2O[C@H](CO)[C@@H](O)[C@H](O)[C@H]2O)[C@H](O)[C@@H](O)[C@@H]1O (some centres undefined) | inactive | inactive
C[C@H](/C=C/[C@@]1(O)[C@H](C)CC(=O)CC1(C)C)O[C@@H]1O[C@H](CO[C@@H]2OC[C@@H](O)[C@H](O)[C@H]2O)[C@@H](O)[C@H](O)[C@H]1O | inactive | inactive
CC1C2=CC(=O)OC2(O)CC2C1C(O)CC1C(C)(CO)CCCC21C (centres undefined) | inactive | inactive
Cc1c(F)cc(C(=O)NC2CC2)cc1-c1ccc(C(=O)NCC(C)(C)C)cn1 | inactive | inactive
C=C1CC[C@@]2(OC1)O[C@H]1CC3[C@@H]4CC=C5C[C@@H](O)C[C@@H](O[C@@H]6OC[C@H](O)[C@H](O)[C@H]6O[C@@H]6O[C@@H](C)[C@H](O)[C@@H](O)[C@H]6O)[C@]5(C)C4CC[C@]3(C)[C@H]1[C@@H]2C (some centres undefined) | inactive | inactive
CC(=O)O[C@@H]1[C@@H](O)[C@H](C)O[C@@H](O[C@H]2[C@@H]3C=CO[C@@H](O[C@@H]4O[C@H](CO)[C@@H](O)[C@H](O)[C@H]4OC(C)=O)[C@@H]3[C@@]3(CO)O[C@@H]23)[C@@H]1OC(=O)/C=C/c1ccc(O)cc1 | inactive | inactive
CC(NC(=O)[C@H](Cc1ccccc1)NC(=O)OCc1ccccc1)C(=O)CF (some centres undefined) | inactive | inactive
CC[C@H]1OC(=O)[C@H](C)[C@@H](O[C@H]2C[C@@](C)(OC)[C@@H](O)[C@H](C)O2)C(C)[C@@H](O[C@@H]2O[C@H](C)C[C@H](N(C)C)[C@H]2O)[C@](C)(O)C[C@@H](C)CN(C)[C@H](C)[C@@H](O)[C@]1(C)O (some centres undefined) | inactive | inactive
C=CC(C)(CC/C=C(\C)C(=O)OC)OC1OC(COC(=O)CC(C)(O)CC(=O)O)C(O)C(O)C1O (centres undefined) | inactive | inactive
COc1ccc(NC(=O)c2ccc(-c3ccc(C(N)=O)cc3C)cc2)cc1N1CCN(C)CC1 | inactive | inactive
CC1(C)CC[C@]2(C(=O)O[C@@H]3O[C@H](CO)[C@@H](O)[C@H](O)[C@H]3O)CC[C@]3(C)C(=CCC4[C@@]5(C)CC[C@H](O[C@H]6O[C@H](CO)[C@@H](O)[C@H](O[C@@H]7O[C@H](CO)[C@@H](O)[C@H](O)[C@H]7O)[C@H]6O)C(C)(C)C5CC[C@]43C)[C@@H]2C1 (some centres undefined) | inactive | inactive
CC1(C(=O)O)CCCC2(C)C3CCC4CC3(CCC12)CC4(O)CO (centres undefined) | inactive | inactive
